# Tests used:
# Assay in all cases: DAPPL (digital affinity profiling via proximity ligation, sequencing); 10 mM Tris-HCl pH 7.5, 50 mM NaCl, 1 mM DTT, 4% glycerol, room temperature, 30 min; GST-TFs on glutathione beads, 16-mer random dsDNA library, 0.1% formaldehyde crosslink after washing; high values mean tight binding
# Conditions in all cases: protein: recombinant; tags: N-terminal GST; dsDNA, one strand shown
# [1] = molecular target: T1, ERF (Homo sapiens, UniProt P50548 1-548)
# T1 sequence: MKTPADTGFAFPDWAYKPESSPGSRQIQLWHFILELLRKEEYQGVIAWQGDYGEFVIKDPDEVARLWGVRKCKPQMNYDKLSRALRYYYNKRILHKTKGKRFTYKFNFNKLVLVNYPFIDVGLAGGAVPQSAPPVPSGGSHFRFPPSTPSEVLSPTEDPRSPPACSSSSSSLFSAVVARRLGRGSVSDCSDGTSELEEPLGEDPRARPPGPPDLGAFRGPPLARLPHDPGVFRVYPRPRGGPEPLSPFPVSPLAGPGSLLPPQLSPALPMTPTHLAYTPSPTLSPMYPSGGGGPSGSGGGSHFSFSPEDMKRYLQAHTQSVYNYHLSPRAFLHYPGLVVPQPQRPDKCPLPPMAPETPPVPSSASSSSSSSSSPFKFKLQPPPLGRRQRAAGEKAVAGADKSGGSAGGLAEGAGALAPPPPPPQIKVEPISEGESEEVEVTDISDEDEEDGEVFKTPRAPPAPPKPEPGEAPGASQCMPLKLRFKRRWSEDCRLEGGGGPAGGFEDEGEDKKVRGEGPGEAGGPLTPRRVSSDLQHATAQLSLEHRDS
# Method in brief: (§1)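 GST fusions of human transcription factors were expressed in yeast and captured with glutathione beads. Once given DNA barcodes and pooled alongside a tag-only sample, they were incubated for 30 min at room temperature with 200 nmole of a random double-stranded 16-mer DNA library in Tris/NaCl/DTT/glycerol buffer, then washed, crosslinked (0.1% formaldehyde), proximity-ligated, PCR-amplified and sequenced on an Illumina NextSeq500. The binding signal of each hexamer is its read frequency for a factor divided by its frequency for the tag-only sample.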
# [2] = molecular target: T2, ETV3L (Homo sapiens, UniProt Q6ZN32 1-361)
# T2 sequence: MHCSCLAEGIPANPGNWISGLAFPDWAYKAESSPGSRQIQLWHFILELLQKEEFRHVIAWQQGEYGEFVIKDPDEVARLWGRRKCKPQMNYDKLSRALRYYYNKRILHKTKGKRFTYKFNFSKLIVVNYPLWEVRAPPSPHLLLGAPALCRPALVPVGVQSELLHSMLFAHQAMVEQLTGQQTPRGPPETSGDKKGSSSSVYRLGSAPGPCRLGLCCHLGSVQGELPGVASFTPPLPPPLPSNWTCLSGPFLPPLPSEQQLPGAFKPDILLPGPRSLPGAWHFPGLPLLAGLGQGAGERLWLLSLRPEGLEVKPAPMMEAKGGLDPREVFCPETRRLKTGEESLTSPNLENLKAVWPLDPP
# Method in brief: as §1
# [3] = molecular target: T3, ETS2 (Homo sapiens, UniProt P15036 1-469)
# T3 sequence: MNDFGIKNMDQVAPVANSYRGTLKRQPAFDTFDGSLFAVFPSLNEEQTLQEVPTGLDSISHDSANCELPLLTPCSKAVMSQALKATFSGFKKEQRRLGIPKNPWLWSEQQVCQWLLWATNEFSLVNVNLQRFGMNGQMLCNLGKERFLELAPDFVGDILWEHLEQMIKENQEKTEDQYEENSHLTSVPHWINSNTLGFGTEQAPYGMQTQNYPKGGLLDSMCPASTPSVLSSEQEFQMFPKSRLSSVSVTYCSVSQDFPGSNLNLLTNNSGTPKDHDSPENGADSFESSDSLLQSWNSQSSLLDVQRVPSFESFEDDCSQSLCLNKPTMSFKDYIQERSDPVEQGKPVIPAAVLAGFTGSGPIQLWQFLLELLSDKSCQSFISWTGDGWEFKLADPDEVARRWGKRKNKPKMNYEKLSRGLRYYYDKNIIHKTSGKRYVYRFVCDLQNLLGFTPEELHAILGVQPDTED
# Method in brief: as §1
# [4] = molecular target: T4, SPDEF (Homo sapiens, UniProt O95238 1-335)
# T4 sequence: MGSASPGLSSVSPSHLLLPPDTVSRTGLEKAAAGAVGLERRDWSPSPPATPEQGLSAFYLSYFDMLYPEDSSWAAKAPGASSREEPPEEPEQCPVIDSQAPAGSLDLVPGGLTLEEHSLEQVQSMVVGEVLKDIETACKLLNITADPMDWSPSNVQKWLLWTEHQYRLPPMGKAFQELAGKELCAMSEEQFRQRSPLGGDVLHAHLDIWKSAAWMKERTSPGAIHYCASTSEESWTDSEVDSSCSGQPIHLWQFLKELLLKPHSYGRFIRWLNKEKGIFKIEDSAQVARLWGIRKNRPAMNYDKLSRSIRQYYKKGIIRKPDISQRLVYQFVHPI
# Method in brief: as §1
# [5] = molecular target: T5, ETV7 (Homo sapiens, UniProt Q9Y603 1-341)
# T5 sequence: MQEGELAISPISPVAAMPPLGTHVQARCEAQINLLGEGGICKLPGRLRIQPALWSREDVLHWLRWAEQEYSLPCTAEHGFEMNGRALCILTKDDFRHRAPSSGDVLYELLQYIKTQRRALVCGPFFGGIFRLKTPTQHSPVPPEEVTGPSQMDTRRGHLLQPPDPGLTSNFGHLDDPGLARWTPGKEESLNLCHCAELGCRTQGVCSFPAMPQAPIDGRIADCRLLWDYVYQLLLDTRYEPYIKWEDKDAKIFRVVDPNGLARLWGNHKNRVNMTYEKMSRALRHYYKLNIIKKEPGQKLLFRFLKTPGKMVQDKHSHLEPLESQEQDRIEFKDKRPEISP
# Method in brief: as §1
# [6] = molecular target: T6, ETV3 (Homo sapiens, UniProt P41162-2 1-143)
# T6 sequence: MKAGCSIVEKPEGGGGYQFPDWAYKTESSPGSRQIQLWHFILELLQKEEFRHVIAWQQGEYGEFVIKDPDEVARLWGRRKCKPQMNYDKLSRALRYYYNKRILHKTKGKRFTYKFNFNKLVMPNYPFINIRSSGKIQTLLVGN
# Method in brief: as §1
# [7] = molecular target: ETV6 (Homo sapiens, UniProt P41212 1-452)
# Method in brief: as §1
# [8] = molecular target: T7, ELF5 (Homo sapiens, UniProt Q9UKW6-2 1-255)
# T7 sequence: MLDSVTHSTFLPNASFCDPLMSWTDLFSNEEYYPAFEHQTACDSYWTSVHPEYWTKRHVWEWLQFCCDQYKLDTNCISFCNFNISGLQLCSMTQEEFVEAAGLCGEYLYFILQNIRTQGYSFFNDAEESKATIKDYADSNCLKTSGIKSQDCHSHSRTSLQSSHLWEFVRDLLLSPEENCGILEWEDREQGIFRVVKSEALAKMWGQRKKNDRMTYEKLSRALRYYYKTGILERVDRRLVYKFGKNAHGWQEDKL
# Method in brief: as §1
# Chain of ETV6 (P41212 whole entry): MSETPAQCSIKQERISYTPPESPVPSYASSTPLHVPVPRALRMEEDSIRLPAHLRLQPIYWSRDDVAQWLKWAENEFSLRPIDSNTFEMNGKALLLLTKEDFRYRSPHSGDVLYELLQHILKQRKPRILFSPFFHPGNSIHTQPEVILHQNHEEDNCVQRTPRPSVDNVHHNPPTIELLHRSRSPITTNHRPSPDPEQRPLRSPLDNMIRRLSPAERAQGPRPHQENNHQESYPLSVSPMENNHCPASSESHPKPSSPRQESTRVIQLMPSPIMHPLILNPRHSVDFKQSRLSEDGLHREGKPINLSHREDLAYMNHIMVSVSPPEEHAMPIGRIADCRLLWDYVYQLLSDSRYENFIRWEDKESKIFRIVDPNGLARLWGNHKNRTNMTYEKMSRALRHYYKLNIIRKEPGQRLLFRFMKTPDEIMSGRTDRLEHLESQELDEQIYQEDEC
Sequence,binding signal [1],binding signal [2],binding signal [3],binding signal [4],binding signal [5],binding signal [6],binding signal [7],binding signal [8]
GTGCTA,"1.02 fold enrichment (6-mer frequency, TF over GST control)","1.04 fold enrichment (6-mer frequency, TF over GST control)","1.13 fold enrichment (6-mer frequency, TF over GST control)","1.12 fold enrichment (6-mer frequency, TF over GST control)","1 fold enrichment (6-mer frequency, TF over GST control)","1.11 fold enrichment (6-mer frequency, TF over GST control)",–,–
TTGAAC,"1.16 fold enrichment (6-mer frequency, TF over GST control)","1.17 fold enrichment (6-mer frequency, TF over GST control)","1.17 fold enrichment (6-mer frequency, TF over GST control)","1.06 fold enrichment (6-mer frequency, TF over GST control)","1.18 fold enrichment (6-mer frequency, TF over GST control)","1.14 fold enrichment (6-mer frequency, TF over GST control)","1.1 fold enrichment (6-mer frequency, TF over GST control)",–
CTATCG,"1.28 fold enrichment (6-mer frequency, TF over GST control)","1.07 fold enrichment (6-mer frequency, TF over GST control)","1.04 fold enrichment (6-mer frequency, TF over GST control)","1.04 fold enrichment (6-mer frequency, TF over GST control)","1.19 fold enrichment (6-mer frequency, TF over GST control)","1.1 fold enrichment (6-mer frequency, TF over GST control)","1.07 fold enrichment (6-mer frequency, TF over GST control)",–
AGCAGC,"1.08 fold enrichment (6-mer frequency, TF over GST control)","1.09 fold enrichment (6-mer frequency, TF over GST control)","1.2 fold enrichment (6-mer frequency, TF over GST control)","1.02 fold enrichment (6-mer frequency, TF over GST control)","1.19 fold enrichment (6-mer frequency, TF over GST control)","1.08 fold enrichment (6-mer frequency, TF over GST control)","1.04 fold enrichment (6-mer frequency, TF over GST control)",–
ACAGAT,"1.06 fold enrichment (6-mer frequency, TF over GST control)","1.01 fold enrichment (6-mer frequency, TF over GST control)","1.03 fold enrichment (6-mer frequency, TF over GST control)","1.05 fold enrichment (6-mer frequency, TF over GST control)","1.12 fold enrichment (6-mer frequency, TF over GST control)","1.02 fold enrichment (6-mer frequency, TF over GST control)",–,–
CGATCG,"1.04 fold enrichment (6-mer frequency, TF over GST control)","1.03 fold enrichment (6-mer frequency, TF over GST control)","1.04 fold enrichment (6-mer frequency, TF over GST control)","1.1 fold enrichment (6-mer frequency, TF over GST control)","1 fold enrichment (6-mer frequency, TF over GST control)","1.09 fold enrichment (6-mer frequency, TF over GST control)","1.03 fold enrichment (6-mer frequency, TF over GST control)",–
TGATCA,"1.15 fold enrichment (6-mer frequency, TF over GST control)","1.07 fold enrichment (6-mer frequency, TF over GST control)","1.06 fold enrichment (6-mer frequency, TF over GST control)","1.05 fold enrichment (6-mer frequency, TF over GST control)","1.14 fold enrichment (6-mer frequency, TF over GST control)","1.05 fold enrichment (6-mer frequency, TF over GST control)",–,–
GAAAAC,"1.11 fold enrichment (6-mer frequency, TF over GST control)","1.13 fold enrichment (6-mer frequency, TF over GST control)","1.11 fold enrichment (6-mer frequency, TF over GST control)","1.07 fold enrichment (6-mer frequency, TF over GST control)","1.13 fold enrichment (6-mer frequency, TF over GST control)",–,"1.06 fold enrichment (6-mer frequency, TF over GST control)","1.16 fold enrichment (6-mer frequency, TF over GST control)"
CCACAA,"1.24 fold enrichment (6-mer frequency, TF over GST control)","1.26 fold enrichment (6-mer frequency, TF over GST control)","1.23 fold enrichment (6-mer frequency, TF over GST control)","1.14 fold enrichment (6-mer frequency, TF over GST control)",–,"1.12 fold enrichment (6-mer frequency, TF over GST control)","1.18 fold enrichment (6-mer frequency, TF over GST control)","1.18 fold enrichment (6-mer frequency, TF over GST control)"
TGTGGA,"1.15 fold enrichment (6-mer frequency, TF over GST control)","1.17 fold enrichment (6-mer frequency, TF over GST control)","1.02 fold enrichment (6-mer frequency, TF over GST control)","1.1 fold enrichment (6-mer frequency, TF over GST control)",–,"1.02 fold enrichment (6-mer frequency, TF over GST control)","1.07 fold enrichment (6-mer frequency, TF over GST control)","1.02 fold enrichment (6-mer frequency, TF over GST control)"
CAACGC,"1.05 fold enrichment (6-mer frequency, TF over GST control)","1.07 fold enrichment (6-mer frequency, TF over GST control)","1.07 fold enrichment (6-mer frequency, TF over GST control)","1.08 fold enrichment (6-mer frequency, TF over GST control)","1.09 fold enrichment (6-mer frequency, TF over GST control)",–,"1.03 fold enrichment (6-mer frequency, TF over GST control)",–
TCAATG,"1.11 fold enrichment (6-mer frequency, TF over GST control)","1.05 fold enrichment (6-mer frequency, TF over GST control)","1.06 fold enrichment (6-mer frequency, TF over GST control)","1.12 fold enrichment (6-mer frequency, TF over GST control)",–,"1.06 fold enrichment (6-mer frequency, TF over GST control)","1.05 fold enrichment (6-mer frequency, TF over GST control)",–
GCATTC,"1.16 fold enrichment (6-mer frequency, TF over GST control)","1.07 fold enrichment (6-mer frequency, TF over GST control)","1.08 fold enrichment (6-mer frequency, TF over GST control)","1.1 fold enrichment (6-mer frequency, TF over GST control)",–,"1.17 fold enrichment (6-mer frequency, TF over GST control)","1.19 fold enrichment (6-mer frequency, TF over GST control)","1.06 fold enrichment (6-mer frequency, TF over GST control)"
CCAAAC,"1.08 fold enrichment (6-mer frequency, TF over GST control)","1.12 fold enrichment (6-mer frequency, TF over GST control)","1.1 fold enrichment (6-mer frequency, TF over GST control)","1.11 fold enrichment (6-mer frequency, TF over GST control)",–,"1.11 fold enrichment (6-mer frequency, TF over GST control)","1.07 fold enrichment (6-mer frequency, TF over GST control)","1.09 fold enrichment (6-mer frequency, TF over GST control)"
CACACG,"1.12 fold enrichment (6-mer frequency, TF over GST control)","1.21 fold enrichment (6-mer frequency, TF over GST control)","1.12 fold enrichment (6-mer frequency, TF over GST control)","1.16 fold enrichment (6-mer frequency, TF over GST control)",–,"1.1 fold enrichment (6-mer frequency, TF over GST control)","1.18 fold enrichment (6-mer frequency, TF over GST control)","1.04 fold enrichment (6-mer frequency, TF over GST control)"
CACAAT,"1.18 fold enrichment (6-mer frequency, TF over GST control)","1.08 fold enrichment (6-mer frequency, TF over GST control)","1.13 fold enrichment (6-mer frequency, TF over GST control)","1.07 fold enrichment (6-mer frequency, TF over GST control)",–,"1.12 fold enrichment (6-mer frequency, TF over GST control)","1.09 fold enrichment (6-mer frequency, TF over GST control)","1.06 fold enrichment (6-mer frequency, TF over GST control)"
